Results filed as inconclusive are left out. Active and inactive are the calls of the source. Unless noted, calls come from the whole dose curve; as a rule, active = well fitted curve in either direction with a large enough effect (not every such curve was filed as active); inconclusive = small, poorly fitted or top-dose-only effect, or another doubt; inactive = flat fitted curve, though single readings scatter.

The target of assay [1] is Lysosomal acid glucosylceramidase (Homo sapiens) (UniProt P04062). Kind of assay: Glucocerebrosidase-p2 (AID 348; in the data active = potency below about 10 µM; note: potency is the fitted concentration of half-maximal effect). The settings on record: purified GBA, blue fluorogenic substrate, 40 min. Put shortly:
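Compounds titrated from 0.6 nM upwards against 0.2 nM enzyme in pH 5.9 citric acid/KH2PO4, taurocholate, tween-20; blue fluorogenic substrate 80 uM, 40 min room temperature, stopped and read Ex 365/Em 440 for AC50.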

Assay [2] is described as follows: AP1 Signaling Pathway (AID 357). Note: % is set by controls: 0 for no effect and ±100 for the full control effect. The note with it: ME-180 AP-1-bla reporter, EGF-induced, beta-lactamase ratio, 5 h; at 7.69 µM (top of the series) unless noted. Put shortly: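 Modulation of EGF-driven AP-1 transcription was assessed with a beta-lactamase reporter in ME-180 cells. Compound and EC50 EGF were co-incubated 5 hours at 37 °C before 2.5-hour CCF4 loading at room temperature and dual-emission reading.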

Assay [3] has as its target Cytochrome P450 1A2 (Homo sapiens) (UniProt P05177). Description: p450-cyp1a2 (AID 410; calls by dose curve; note: potency is the fitted concentration of half-maximal effect). The settings on record: recombinant CYP1A2, luciferin-ME demethylation, luminescence; series mostly up to 57 µM. Put shortly: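 Luminescent readout of luciferin formed from Luciferin-ME by human CYP1A2; data normalized against complete inhibition by 57 uM furafylline. Enzyme 20nM, substrate 100uM at Km, 100mM KPO4 buffer, 60 min reaction at room temperature.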

A short description of assay [4]: Stat Signaling Pathway (AID 446).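 Note: ME-180 cervical cancer cells given 40 pM IL-6 alongside compound; SIE-controlled beta-lactamase reporter measured as 460/530 nm FRET emission ratio; % is set by controls: 0 for no effect and ±100 for the full control effect.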 The settings on record: ME-180 SIE beta-lactamase reporter, IL-6 stimulated, 5 h; at 7.69 µM (top of the series) unless noted. Put shortly: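 ME-180 cells carrying a SIE-driven beta-lactamase reporter are stimulated with 40 pM IL-6 for 5 h at 37C in the presence of compound. The 460/530 nm FRET substrate ratio is read after 2.5 h at RT. Data are normalised to 300 pM IL-6 and to 125 nM JAK inhibitor controls.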

For assay [5], the target named is Glucocorticoid receptor (Homo sapiens) (UniProt P04150). Description: GR-EFC Redistribution (AID 451; calls by dose curve; note: potency is the fitted concentration of half-maximal effect). The settings on record: CHO-K1 GR-EFC translocation, beta-gal luminescence, 2 h. Put shortly:
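CHO-K1 cells stably expressing nuclear-localized β-gal enzyme acceptor and GR fused C-terminally to the enzyme donor fragment; ligand-driven nuclear translocation restores β-gal by complementation. Compounds titrated up to 46 uM final, 2 h at 37 °C; luminescence read.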

Assay [6] concerns the target Mitogen-activated protein kinase 10 (Mus musculus) (UniProt Q61831). Description: JNK3 AlphaScreen Assay (AID 530).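 Note: kinase came from lysate of stimulated human HepG2 cells; signal reports phosphorylation of biotinylated GST-cJun 1-79 at Ser73 with 10 µM ATP; % is set by controls: 0 for no effect and ±100 for the full control effect.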 The settings on record: JNK3 lysate, c-Jun phosphorylation; series mostly up to 57.1 µM. Put shortly: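 Inhibitors reduce antibody binding to phosphorylated biotin-cJun, lowering AlphaScreen luminescence. Lysates from HepG2 cells pre-activated by IL-1beta plus TNF-alpha supplied JNK3; compounds were titrated.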

Assay [7] concerns the target 3',5'-cyclic-AMP phosphodiesterase 4B (Homo sapiens) (UniProt Q07343). Kind of assay: qHTS Assay for Inhibitors of PDE-IV (AID 607; active = well fitted activation curve with a large enough effect in the main read-out, with a control signal flat, not every such curve was filed as active; note: % of control where 0% means no effect). The note with it: HEK293 ACTOne CNG channel cells, membrane potential fluorescence; series mostly up to 22.9 µM. Put shortly: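 HEK293 ACTOne cells with CNG channel (1000/well), endogenous PDE4; membrane potential dye, compounds up to 22.9 uM final. Fluorescence Ex 535/Em 590; RO 20-1724 (100 uM final) as reference.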

The nature of assay [8]: qHTS Assay for Lipid Storage Modulators (AID 1519; calls by dose curve). The settings on record: Drosophila S3 cells, BODIPY lipid droplet/cell ratio, laser cytometry, cells loaded with oleic acid; for activity change, negative = inhibition: at 57.5 µM (top of the series). Put shortly: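 Cells seeded at 5,000 per well were treated with compounds over a concentration series and loaded with oleic acid (400 uM, as added). Lipid droplet fluorescence (488 nm excitation, 500-530 nm channel) was read by laser-scanning cytometry and normalized to 20 uM Triacsin C.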
(In general: qHTS replaces the single test concentration by a dilution series.)

The nature of assay [9]: Primary qHTS for small molecule stabilizers of the endoplasmic reticulum resident proteome: Secreted ER Calcium Modulated Protein (SERCaMP) assay (AID 1508630; active = well fitted curve in the direction sought with a large enough effect; an effect the other way counts as inactive or inconclusive; note: % is set by controls: 0 for no effect and ±100 for the full control effect). The note with it: SH-SY5Y GLuc-SERCaMP (Gaussia luciferase released on ER calcium loss) secretion, thapsigargin, luminescence; series mostly up to 38.4 µM. Put shortly:
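GLuc-SERCaMP-expressing SH-SY5Y cells, pretreated 16 h with compound, are challenged with thapsigargin to empty ER calcium stores; after 4 h, coelenterazine is added directly to the medium and luminescence is imaged.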

Assay [10] concerns the target Cytochrome P450 2C9 (Homo sapiens) (UniProt P11712). Description: qHTS Assay for Inhibitors and Substrates of Cytochrome P450 2C9 (AID 883; active = well fitted curve in the direction sought with a large enough effect; an effect the other way counts as inactive or inconclusive; note: potency is the fitted concentration of half-maximal effect; nearly all actives have a fitted effect of over 60% in size). The settings on record: recombinant CYP2C9, luciferin-H luminescence, 60 min; series mostly up to 57.1 µM. Put shortly: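 Human CYP2C9 (10nM) hydroxylated Luciferin-H (100uM, at its KM) to luciferin in 25mM KPO4. Compound was preincubated 10 min at 37C, then NADPH regeneration started a 60 min reaction at 37C. Luminescence was read after detection reagent, normalized to 57uM sulphaphenazole.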

The target of assay [11] is Cytochrome P450 3A4 (Homo sapiens) (UniProt P08684). Description: qHTS Assay for Inhibitors and Substrates of Cytochrome P450 3A4 (AID 884; active = well fitted curve in the direction sought with a large enough effect; an effect the other way counts as inactive or inconclusive; note: potency is the fitted concentration of half-maximal effect; nearly all actives have a fitted effect of over 50% in size). The settings on record: recombinant CYP3A4, Luciferin-PPXE luminescence; series mostly up to 57.1 µM. Put shortly:
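20 nM human CYP3A4 with 25 uM Luciferin-PPXE (at KM) in 200 mM KPO4, preincubated 10 min with compound; NADPH regeneration started a 60 min RT reaction. Luciferin detected by luminescence, normalized to 57 uM ketoconazole as full inhibition.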

Assay [12] has the same target. Description: qHTS Assay for Activators of Cytochrome P450 3A4 (AID 885; active = well fitted curve in the direction sought with a large enough effect; an effect the other way counts as inactive or inconclusive; note: nearly all actives have a fitted effect of over 65% in size). The settings on record: recombinant CYP3A4, Luciferin-PPXE luminescence, 60 min; series mostly up to 57.1 µM. Put shortly:
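Human CYP3A4 (20 nM) with Luciferin-PPXE at 25 uM (its KM) in 200 mM KPO4; 10 min compound preincubation, then NADPH regeneration and 60 min reaction at RT. Luciferin read by luminescence; normalized to 57 uM ketoconazole full inhibition.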

Where [13] appears, read: measured here: cell count channel max response.
Where [14] appears, read: measured here: lipid channel max response.

Sequence of Glucocorticoid receptor (Homo sapiens) (P04150 whole entry, looked up, the tested form may be a part): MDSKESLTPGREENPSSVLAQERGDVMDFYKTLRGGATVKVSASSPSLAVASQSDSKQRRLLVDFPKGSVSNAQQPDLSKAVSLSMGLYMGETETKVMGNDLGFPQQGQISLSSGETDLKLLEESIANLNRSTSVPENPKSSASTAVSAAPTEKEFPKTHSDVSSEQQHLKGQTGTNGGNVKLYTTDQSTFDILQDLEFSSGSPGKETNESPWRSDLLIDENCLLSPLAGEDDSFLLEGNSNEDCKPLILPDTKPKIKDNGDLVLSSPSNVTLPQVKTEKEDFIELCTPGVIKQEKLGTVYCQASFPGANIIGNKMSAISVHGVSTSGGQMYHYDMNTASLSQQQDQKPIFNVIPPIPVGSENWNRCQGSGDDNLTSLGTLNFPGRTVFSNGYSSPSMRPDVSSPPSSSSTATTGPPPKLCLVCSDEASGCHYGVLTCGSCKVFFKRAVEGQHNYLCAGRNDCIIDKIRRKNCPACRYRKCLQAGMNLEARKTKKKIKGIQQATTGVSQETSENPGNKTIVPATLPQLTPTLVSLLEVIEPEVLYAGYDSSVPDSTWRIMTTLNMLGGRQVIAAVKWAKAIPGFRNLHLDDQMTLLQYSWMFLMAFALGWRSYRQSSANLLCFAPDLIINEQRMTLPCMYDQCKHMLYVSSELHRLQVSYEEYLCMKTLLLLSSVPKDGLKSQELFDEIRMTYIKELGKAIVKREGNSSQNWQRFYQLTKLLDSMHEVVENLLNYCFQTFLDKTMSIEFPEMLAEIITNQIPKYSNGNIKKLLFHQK
Sequence of Cytochrome P450 3A4 (Homo sapiens) (P08684 whole entry, looked up): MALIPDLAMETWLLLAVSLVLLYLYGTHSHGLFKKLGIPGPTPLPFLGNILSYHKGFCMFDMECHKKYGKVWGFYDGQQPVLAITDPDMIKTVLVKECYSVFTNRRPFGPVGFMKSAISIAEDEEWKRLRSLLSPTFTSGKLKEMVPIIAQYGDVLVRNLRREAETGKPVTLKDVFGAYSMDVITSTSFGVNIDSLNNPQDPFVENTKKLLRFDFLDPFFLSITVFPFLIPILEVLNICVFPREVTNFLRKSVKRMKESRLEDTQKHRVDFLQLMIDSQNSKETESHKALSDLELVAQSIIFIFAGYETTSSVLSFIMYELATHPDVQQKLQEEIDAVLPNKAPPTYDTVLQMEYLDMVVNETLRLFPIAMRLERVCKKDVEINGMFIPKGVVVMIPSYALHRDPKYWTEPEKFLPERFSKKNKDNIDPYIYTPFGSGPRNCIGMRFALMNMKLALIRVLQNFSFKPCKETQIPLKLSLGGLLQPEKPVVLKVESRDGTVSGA
Sequence of 3',5'-cyclic-AMP phosphodiesterase 4B (Homo sapiens) (Q07343 whole entry, looked up): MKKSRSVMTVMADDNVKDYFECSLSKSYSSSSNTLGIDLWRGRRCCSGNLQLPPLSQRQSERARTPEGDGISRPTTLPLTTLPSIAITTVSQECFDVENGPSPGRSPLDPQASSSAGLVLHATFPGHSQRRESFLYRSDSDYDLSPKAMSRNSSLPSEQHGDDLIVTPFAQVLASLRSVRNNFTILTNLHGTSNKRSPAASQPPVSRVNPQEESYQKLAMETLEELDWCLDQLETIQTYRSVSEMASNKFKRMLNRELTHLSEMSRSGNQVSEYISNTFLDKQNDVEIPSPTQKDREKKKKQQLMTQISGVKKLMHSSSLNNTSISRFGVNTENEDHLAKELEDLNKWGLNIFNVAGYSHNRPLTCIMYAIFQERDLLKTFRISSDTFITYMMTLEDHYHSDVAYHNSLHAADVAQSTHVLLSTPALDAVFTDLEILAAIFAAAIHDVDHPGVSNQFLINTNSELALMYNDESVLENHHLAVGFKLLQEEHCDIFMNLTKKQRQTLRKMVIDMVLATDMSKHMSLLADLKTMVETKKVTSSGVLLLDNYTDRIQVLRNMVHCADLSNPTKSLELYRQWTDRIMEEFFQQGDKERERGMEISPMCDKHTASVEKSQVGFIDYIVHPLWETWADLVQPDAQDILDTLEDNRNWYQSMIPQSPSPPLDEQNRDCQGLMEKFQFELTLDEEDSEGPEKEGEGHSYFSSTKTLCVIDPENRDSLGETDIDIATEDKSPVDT
Sequence of Cytochrome P450 1A2 (Homo sapiens) (P05177 whole entry, looked up): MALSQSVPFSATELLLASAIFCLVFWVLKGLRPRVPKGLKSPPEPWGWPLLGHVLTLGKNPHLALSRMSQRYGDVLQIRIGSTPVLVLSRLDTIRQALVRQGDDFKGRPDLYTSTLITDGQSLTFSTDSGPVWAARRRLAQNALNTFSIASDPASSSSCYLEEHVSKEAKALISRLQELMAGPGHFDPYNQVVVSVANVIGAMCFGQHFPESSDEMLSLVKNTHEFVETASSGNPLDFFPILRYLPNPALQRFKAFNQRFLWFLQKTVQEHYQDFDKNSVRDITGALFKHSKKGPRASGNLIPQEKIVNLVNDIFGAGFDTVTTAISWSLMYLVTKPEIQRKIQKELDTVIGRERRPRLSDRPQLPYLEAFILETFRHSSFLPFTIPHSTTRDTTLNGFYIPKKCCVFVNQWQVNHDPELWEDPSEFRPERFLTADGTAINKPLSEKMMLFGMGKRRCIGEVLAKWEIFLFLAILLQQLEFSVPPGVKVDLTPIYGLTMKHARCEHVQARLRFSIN
Sequence of Lysosomal acid glucosylceramidase (Homo sapiens) (P04062 whole entry, looked up): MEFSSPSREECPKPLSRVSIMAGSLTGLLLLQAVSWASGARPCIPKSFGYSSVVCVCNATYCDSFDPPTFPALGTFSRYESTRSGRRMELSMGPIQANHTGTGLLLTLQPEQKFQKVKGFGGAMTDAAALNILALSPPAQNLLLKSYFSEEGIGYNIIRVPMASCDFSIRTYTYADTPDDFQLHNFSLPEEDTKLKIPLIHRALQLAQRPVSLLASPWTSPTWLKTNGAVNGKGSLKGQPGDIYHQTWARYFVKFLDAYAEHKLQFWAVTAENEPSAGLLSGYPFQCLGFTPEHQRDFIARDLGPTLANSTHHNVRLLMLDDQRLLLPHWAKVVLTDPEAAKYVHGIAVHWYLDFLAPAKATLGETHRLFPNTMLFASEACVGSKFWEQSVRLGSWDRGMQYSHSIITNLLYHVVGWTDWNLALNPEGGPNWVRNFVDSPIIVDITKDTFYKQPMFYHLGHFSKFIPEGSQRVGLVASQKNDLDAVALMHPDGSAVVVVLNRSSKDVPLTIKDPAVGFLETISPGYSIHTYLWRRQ
Sequence of Cytochrome P450 2C9 (Homo sapiens) (P11712 whole entry, looked up): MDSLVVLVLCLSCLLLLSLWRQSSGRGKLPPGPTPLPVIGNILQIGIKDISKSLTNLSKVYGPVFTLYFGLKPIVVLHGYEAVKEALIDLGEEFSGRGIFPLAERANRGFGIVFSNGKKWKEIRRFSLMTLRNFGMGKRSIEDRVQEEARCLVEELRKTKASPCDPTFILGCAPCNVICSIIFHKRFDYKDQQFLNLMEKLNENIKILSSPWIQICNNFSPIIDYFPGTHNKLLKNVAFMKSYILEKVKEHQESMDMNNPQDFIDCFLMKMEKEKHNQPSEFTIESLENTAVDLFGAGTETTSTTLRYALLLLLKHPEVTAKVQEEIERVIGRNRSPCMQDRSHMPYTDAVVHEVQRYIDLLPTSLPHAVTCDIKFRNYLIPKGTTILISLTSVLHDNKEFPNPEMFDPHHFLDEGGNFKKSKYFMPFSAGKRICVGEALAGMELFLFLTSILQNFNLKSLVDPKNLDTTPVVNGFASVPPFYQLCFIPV

In the case of `O=C(Oc1ccccc1)N1CCC2(CC1)CCN(c1ccncc1)CC2`, the Potency in [1] was > 11.4 µM (inactive); in assay [5] it was > 46 µM (inactive). Also, the activity change, negative = inhibition in assay [2] is 9.96% (inactive); in assay [8] it was 1.8% (inactive). The Potency result in assay [3], in assay [6] and in assay [7] was “inactive” in each case. In addition, the activity, negative = inhibition in [4] was 16.5% (inactive). Also, the figures for the max response in assay [8] (setting [13]) and in assay [8] (setting [14]) were -5.74% and -3.08%, respectively. For the same compound, the outcome in [9] was inactive.

In the case of `N#Cc1cccc(NC(=O)N2CCCC3(CCN(C(=O)c4ccco4)CC3)C2)c1`, the Potency in assay [1] was > 11.4 µM (inactive); in assay [3] it was 15.8 µM (active); in [5], > 46 µM (inactive); in assay [10], 3.98 µM (active); in [11] it was 5.01 µM (active). Moreover, the activity change, negative = inhibition in assay [2] was -14.7% (inactive); in assay [8] it was 7.75% (inactive). Besides, the activity, negative = inhibition in assay [4] was -1.77% (inactive). Besides, the Potency entry in assay [6], in [7] and in assay [12] was “inactive” each time. In addition, the max response in [8] (setting [13]) is 5.8%; in [8] (setting [14]) it was 16.6%. For the same compound, in assay [9], the result was inactive.

Regarding `CC(C)CN1CCCC2(CCN(C(=O)c3cccc(F)c3)CC2)C1`, the results for the Potency in assay [1] and in assay [5] were > 11.4 µM (inactive) and > 46 µM (inactive), respectively. Also, the values for the activity change, negative = inhibition in assay [2] and in assay [8] were -3.93% (inactive) and 2.15% (inactive), respectively. Besides, the Potency entry in [3], in assay [6], in assay [7] and in [12] was “inactive” each time. Moreover, in assay [4], the activity, negative = inhibition is -0.516% (inactive). The figures for the max response in assay [8] (setting [13]) and in [8] (setting [14]) were 18.6% and 24.2%, respectively. Moreover, the result in assay [9] was inactive.

Consider `COc1ccc(NC(=O)N2CCCC3(CCN(S(=O)(=O)c4ccccc4)CC3)C2)cc1`, for which the Potency in assay [1] was > 11.4 µM (inactive); in assay [5], > 46 µM (inactive); in assay [11], 7.94 µM (active). Moreover, the activity change, negative = inhibition in assay [2] was -4.9% (inactive); in [8] it was 2.57% (inactive). Moreover, the Potency entry in [3], in assay [6], in assay [7] and in assay [12] was “inactive” in each case. Besides, in [4], the activity, negative = inhibition is -19% (inactive). For the same compound, the max response in assay [8] (setting [13]) was found to be 6.07%; in assay [8] (setting [14]) it was 10.9%. In addition, the outcome in assay [9] was inactive.

Values taken from PubChem BioAssay (NCATS).
